Bioassay records: PubChem, several laboratories
In the library only some 1.4% were active in any assay of this set; here they are far more common.
LEDGF integ inh = blockers of LEDGF/p75-dependent integrase strand transfer – biochemical, TR-FRET, high throughput, primary screen; hit rate 0.64% among 370,000; HIV-1 integrase (with human LEDGF/p75); inhibition, % at 3.7 µM; TR-FRET IN-LEDGF/p75 DNA integration, Eu/Cy5;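 active = inhibition above the screen-wide mean plus 3 SD, cut at about 13% in these data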;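 also: signal is the Cy5 over europium emission ratio at 671 and 618 nm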
MBD2 DNA inh = inhibitors of MBD2 binding to methylated DNA, primary screen, biochemical, TR-FRET, DNA-binding domain, human; hit rate 0.31% among 370,000; inhibition, % at 4.4 µM; Methyl-CpG-binding domain protein 2 (Homo sapiens), Q9UBB5; MBD2 binding to methylated oligonucleotide; in the data active = inhibition above about 13%
UHRF1 binding = UHRF1 methylated DNA binding inhibitors, primary screen, counter-screen for MBD2 inhibitor project, biochemical, TR-FRET, human UHRF1, single concentration; AID 687016, 2013; inhibition, % at 4.4 µM; UHRF1 binding to methylated oligo; hit rate 0.75% among 370,000; in the data active = inhibition above about 21%;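 also: UHRF1 SRA domain binding a hemimethylated CpG hairpin DNA probe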
Target sequence (Q96T88 whole entry, looked up, the tested form may be a part): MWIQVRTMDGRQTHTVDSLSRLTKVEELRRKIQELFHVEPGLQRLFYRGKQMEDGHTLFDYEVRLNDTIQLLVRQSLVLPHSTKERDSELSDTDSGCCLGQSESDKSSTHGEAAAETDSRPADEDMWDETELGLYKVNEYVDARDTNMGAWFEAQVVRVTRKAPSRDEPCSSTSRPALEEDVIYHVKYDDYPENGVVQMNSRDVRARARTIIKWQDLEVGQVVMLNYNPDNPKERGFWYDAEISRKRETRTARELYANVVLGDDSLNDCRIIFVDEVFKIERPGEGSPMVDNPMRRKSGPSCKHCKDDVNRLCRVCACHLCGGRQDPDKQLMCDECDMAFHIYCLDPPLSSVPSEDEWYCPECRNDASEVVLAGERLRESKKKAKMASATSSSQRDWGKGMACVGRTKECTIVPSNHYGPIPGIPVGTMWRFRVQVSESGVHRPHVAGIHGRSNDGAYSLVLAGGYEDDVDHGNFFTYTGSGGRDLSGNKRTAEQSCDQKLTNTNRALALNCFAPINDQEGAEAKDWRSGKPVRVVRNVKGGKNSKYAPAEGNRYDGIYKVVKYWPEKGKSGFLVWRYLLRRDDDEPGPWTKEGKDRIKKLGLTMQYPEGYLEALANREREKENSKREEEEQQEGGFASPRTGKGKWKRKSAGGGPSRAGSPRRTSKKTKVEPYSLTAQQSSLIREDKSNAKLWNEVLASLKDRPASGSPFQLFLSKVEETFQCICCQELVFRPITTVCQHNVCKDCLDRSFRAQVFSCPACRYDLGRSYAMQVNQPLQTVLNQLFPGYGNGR
Casp6 inh = human caspase-6 inhibitors, primary screen, biochemical, VEID-R110 fluorescence, single point, set 2; P55212; purified caspase-6, Z-VEID-R110 cleavage fluorescence; inhibition, % at 12.5 µM; hit rate 0.53% among 350,000; AID 686996, 2013;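 active = mean inhibition across replicates at least about 35%, with every replicate also reaching that limit, limit read from the data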
IN multimer up = HIV-1 IN multimer formation enhancers, counter-screen for LEDGF/p75 integration inhibitor project, biochemical, TR-FRET. shares compounds with LEDGF integ inh. TR-FRET HIV-1 integrase multimerization. activation, % at 7.7 µM. hit rate 17% among 2,000. AID 1053131, 2014; in the data active = activation above about 8.9%
TRFRET interf = TR-FRET optical interference artefacts, confirmation, artefact control for LEDGF/p75-dependent integration inhibitor project, biochemical, HIV-1 IN multimerization; shares compounds with LEDGF integ inh; TR-FRET optical interference counterscreen; inhibition, % at 7.7 µM; 2,000 tested, under 10 active; AID 1053135, 2014;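 active = inhibition above the mean over all tested compounds plus 3 SD, which no compound reached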
LEDGF integ conf = inhibitors of HIV-1 IN-LEDGF/p75 DNA integration, confirmation, biochemical, TR-FRET | TR-FRET LEDGF/p75-dependent HIV-1 integration | hit rate 36% among 2,000 | shares compounds with LEDGF integ inh | inhibition, % at 3.7 µM; in the data active = inhibition above about 14%
Large screens that a line does not name were inactive (follow-up assays come after a bar, where shown).

O=C(CN1CCN(S(=O)(=O)c2ccc(Cl)c(Cl)c2)CC1)N1CCCC1	none
Cc1[nH]n(-c2ccccc2)c(=O)c1C(c1cccc([N+](=O)[O-])c1)c1c(C)[nH]n(-c2ccccc2)c1=O	LEDGF integ inh 27 | IN multimer up inactive | TRFRET interf inactive | LEDGF integ conf inactive
CC1Cn2c(CCc3ccccc3)nnc2S1 (configuration not stated)	LEDGF integ inh 23 (no result: Casp6 inh) | IN multimer up inactive | TRFRET interf inactive | LEDGF integ conf inactive
C[C@@H]1CN([C@@H](C)CO)C(=O)Cc2cc(NC(=O)Nc3ccccc3)ccc2O[C@@H]1CN(C)S(C)(=O)=O	none (no result: LEDGF integ inh, MBD2 DNA inh, UHRF1 binding)
COc1ccc(CC(Cc2ccc(OC)c(OC)c2)NC=O)cc1OC	LEDGF integ inh 16 (no result: Casp6 inh) | IN multimer up inactive | TRFRET interf inactive | LEDGF integ conf inactive
O=C(O)c1ccc(NC2=C/C(=N/S(=O)(=O)c3ccccc3)c3ccccc3C2=O)cc1	LEDGF integ inh 49, Casp6 inh 99 | IN multimer up inactive | TRFRET interf inactive | LEDGF integ conf 72
C[C@@H]1CN([C@H](C)CO)S(=O)(=O)c2ccc(-c3cccnc3)cc2O[C@H]1CN(C)C	none (no result: LEDGF integ inh, MBD2 DNA inh, UHRF1 binding)
CCOC(=O)[C@]12CCC=C1N(Cc1ccc3c(c1)OCO3)C(=O)[C@H](CC(=O)NCCCCc1ccccc1)C2	none
O=S(=O)(Cc1ccccc1)N1CCCCN2[C@H](C1)[C@H](c1ccc(-c3cccnc3)cc1)[C@@H]2CO	none (no result: LEDGF integ inh, MBD2 DNA inh, UHRF1 binding)
O=C(O)c1ccc(NC2=C/C(=N/S(=O)(=O)c3cccs3)c3ccccc3C2=O)cc1	LEDGF integ inh 31, Casp6 inh 100 | IN multimer up 9.1 | TRFRET interf inactive | LEDGF integ conf 75
O=C(c1coc(=O)c(Br)c1)N1CCCc2ccccc21	LEDGF integ inh 19 (no result: Casp6 inh) | IN multimer up inactive | TRFRET interf inactive | LEDGF integ conf 17
CCCN1C[C@H](C)[C@H](OC)CN(C)C(=O)c2cc(NC(=O)c3cccc(F)c3)ccc2OC[C@@H]1C	none (no result: LEDGF integ inh, MBD2 DNA inh, UHRF1 binding)
CC=Cc1ccc2n(c1=O)C[C@H]1[C@H](CO)[C@@H](C(=O)NCCC)[C@@H]2N1CC1CC1 (mixture of isomers)	none (no result: LEDGF integ inh, MBD2 DNA inh, UHRF1 binding)
Nn1cnnc1N/N=C/c1ccc(Cl)cc1Cl	LEDGF integ inh 48 | IN multimer up inactive | TRFRET interf inactive | LEDGF integ conf inactive
C=CCNC(=O)c1cccc2c1C(=O)c1ccc(N3CCCC3)cc1S2(=O)=O	none (no result: Casp6 inh)
CC(C)[C@H](NS(=O)(=O)c1ccc2c(c1)OCCO2)C(=O)OCC(=O)Nc1cccc(Cl)c1Cl	LEDGF integ inh 18 (no result: Casp6 inh) | IN multimer up inactive | TRFRET interf inactive | LEDGF integ conf inactive
CCC(=O)Oc1ccc2c(c1)O/C(=C\c1ccco1)C2=O	LEDGF integ inh 25, Casp6 inh 59 | IN multimer up inactive | TRFRET interf inactive | LEDGF integ conf inactive
O=S1(=O)CC(N2CCN(CCO)CC2)CN1Cc1cn(Cc2ccccc2)nn1 (configuration not stated)	none
O=C(CSc1nccc(=O)[nH]1)N1N=C2/C(=C/c3ccco3)CCCC2C1c1ccco1 (configuration not stated)	LEDGF integ inh 37 | IN multimer up inactive | TRFRET interf inactive | LEDGF integ conf 19
Cc1cc(-c2n[nH]c(=S)n2/N=C/c2cccs2)n[nH]1	LEDGF integ inh 38 | IN multimer up inactive | TRFRET interf inactive | LEDGF integ conf inactive
O=C1/C(=C/c2ccco2)Oc2c1ccc(O)c2CN1CCCCC1	LEDGF integ inh 22 (no result: Casp6 inh) | IN multimer up 13 | TRFRET interf inactive | LEDGF integ conf 23
Cc1ccc(Cl)cc1-c1ccc(C=Nc2ccc(N3CCOCC3)cc2)o1	LEDGF integ inh 28 | IN multimer up inactive | TRFRET interf inactive | LEDGF integ conf inactive
Cc1noc(C)c1NC(=O)NCC[C@H]1CC[C@@H](NC(=O)Nc2cccc(F)c2)[C@H](CO)O1	none (no result: LEDGF integ inh, MBD2 DNA inh, UHRF1 binding)
CO[C@H]1CN(C)C(=O)c2ccc(NS(C)(=O)=O)cc2OC[C@@H](C)N(CCC(F)(F)F)C[C@H]1C	none (no result: LEDGF integ inh, MBD2 DNA inh, UHRF1 binding)
CN(C)/C=C/c1oc2ccc(O)cc2c1[N+](=O)[O-]	LEDGF integ inh 18 | IN multimer up 19 | TRFRET interf inactive | LEDGF integ conf inactive
CCC(=O)Nc1ccc(NC(=S)NC(=O)/C=C/c2ccco2)cc1	none
Cc1ccccc1-c1n[nH]c(=S)n1/N=C/C=C/c1ccco1	none
C[C@H]1CN([C@@H](C)CO)C(=O)c2cccc(NC(=O)C3CCCCC3)c2O[C@@H]1CN(C)S(C)(=O)=O	none (no result: LEDGF integ inh, MBD2 DNA inh, UHRF1 binding)
COCCN(CCOC)Cc1c(O)ccc2c1O/C(=C\c1ccco1)C2=O	LEDGF integ inh 41, UHRF1 binding 25 | IN multimer up 24 | TRFRET interf inactive | LEDGF integ conf 22
O=C(CN1CCN(S(=O)(=O)c2ccc(Cl)c(Cl)c2)CC1)N1CCCCC1	LEDGF integ inh 17 | IN multimer up inactive | TRFRET interf inactive | LEDGF integ conf inactive
CC1=N/C(=C/c2ccco2)C(=O)O1	LEDGF integ inh 13 | IN multimer up 10 | TRFRET interf inactive | LEDGF integ conf 54
CCc1nnc(N/N=C\c2ccc(OC(C)=O)c(OC)c2)n1N	LEDGF integ inh 30 | IN multimer up inactive | TRFRET interf inactive | LEDGF integ conf inactive
COc1ccc(CSc2nncn2N)cc1Br	none (no result: Casp6 inh)
Cc1noc(C)c1S(=O)(=O)Nc1ccc2c(c1)C(=O)N([C@@H](C)CO)C[C@@H](C)[C@H](CN(C)Cc1ccc(C(F)(F)F)cc1)OCCCC[C@@H](C)O2	none (no result: LEDGF integ inh, MBD2 DNA inh, UHRF1 binding)
O=S1(=O)CCOCCCN1Cc1cccc(C(F)(F)F)c1	none
O=C(/C=C/c1ccco1)NC(=S)Nc1ccc(N2CCCC2)cc1	LEDGF integ inh 18 (no result: Casp6 inh) | IN multimer up inactive | TRFRET interf inactive | LEDGF integ conf inactive
C[C@H](O)C#Cc1cnc2c(c1)C(=O)N([C@@H](C)CO)C[C@H](C)[C@H](CN(C)CC1CCCCC1)O2	none (no result: LEDGF integ inh, MBD2 DNA inh, UHRF1 binding)
COc1cc(C2C(C#N)=C(N)Oc3c2c(-c2ccccc2)nn3-c2ccccc2)cc(OC)c1OC (configuration not stated)	LEDGF integ inh 19 (no result: Casp6 inh) | IN multimer up inactive | TRFRET interf inactive | LEDGF integ conf inactive
COCC(=O)Nc1ccc2c(c1)[C@@H]1C[C@H](CC(=O)NC3CCCCC3)O[C@@H](CO)[C@@H]1O2	none (no result: LEDGF integ inh, MBD2 DNA inh, UHRF1 binding)
CO[C@H]1CN(C)C(=O)c2cc(NC(=O)Nc3ccccc3F)ccc2OC[C@@H](C)N(C(C)=O)C[C@H]1C	none (no result: LEDGF integ inh, MBD2 DNA inh, UHRF1 binding)
